ELG1 repair inh: inhibitors of ELG1-dependent DNA repair in HEK293T cells. HEK293T ELG1-luciferase reporter, luminescence, 16 h; DNA damage induced by 5-fluorouridine. Potency, µM (highest dose often 46.1 µM), usual class: inhibitors. actives 2.3% (n = 330,000); note: nearly all actives have a fitted effect of over 55% in size
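In this reporter screen, reduction of luminescence relative to DMSO vehicle indicated activity. Compounds and 5-fluorouridine were added together to 2,000 cells per well, incubated for 16 hr at 37 °C, then developed with ONE-Glo.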
KB-3-1 tox: kills parental KB-3-1 adenocarcinoma cells. KB-3-1 viability, CellTiter-Glo ATP luminescence, 72 h. actives 1.4% (n = 400,000). Potency, µM (series often up to 46.1 µM), hits mostly cytotoxic. AID 1347075; note: nearly all actives have a fitted effect of over 60% in size
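KB-3-1 cells, DMEM (no phenol red) + 10% FBS; compound by pin transfer, 72 h, 37 °C. Readout: CellTiter-Glo luminescence after 10 min. Data normalized, curve-fitted.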
SW480 rereplic: inducers of DNA re-replication in SW480 colon cancer cells | Potency, µM (doses to about 46.1 µM), hits mostly activators | SW480 DNA re-replication, Hoechst DNA content imaging, 48 h | actives 1.8% (n = 340,000); note: nearly all actives have a fitted effect of over 55% in size
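Per well, 250 cells were exposed to pinned compound for 48 hr. Nuclear DNA was visualised with Hoechst (40 min, 37 C) and total object intensity recorded by fluorescence scanning.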
MCF10A rerep: induces DNA re-replication in MCF 10a normal breast cells; AID 624296; Potency, µM (highest dose often 46.1 µM), most hits filed as activators; MCF 10A DNA re-replication, Hoechst nuclear intensity, 48 h; actives 2.9% (n = 350,000); note: nearly all actives have a fitted effect of over 50% in size
KB-V1 MDR tox: kills drug-selected multidrug resistant KB-V1 cells; KB-V1 MDR cells viability, CellTiter-Glo, 72 h; Potency, µM (top dose mostly 46.1 µM), most hits filed as cytotoxic; actives 3.4% (n = 400,000); note: nearly all actives have a fitted effect of over 60% in size
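KB-V1 cells (P-gp-expressing MDR subline of KB-3-1) in phenol-red-free DMEM with 10% FBS were exposed to library compounds over a concentration series for 72 h at 37 degrees C. Viability read by CellTiter-Glo luminescence; concentration-effect curves fitted after normalization.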
ELG1 FLuc counter: luciferase inhibition in cell-free luciferin readout for ELG1 hits | shares compounds with ELG1 repair inh | cell-free firefly luciferase luminescence counter-screen, ViewLux | Potency, µM (series often up to 46.1 µM), hits mostly inhibitors | actives 3% (n = 350) | AID 624247
ELG1 Luc conf: confirmation of human ELG1-dependent DNA repair inhibitors; shares compounds with ELG1 repair inh; HEK293T ELG1-luciferase levels, luminescence; cells co-treated with 5-fluorouridine; Potency, µM (doses to about 46.1 µM), most hits filed as inhibitors; actives 68% (n = 670); AID 624248; note: nearly all actives have a fitted effect of over 55% in size
Target sequence (Q96QE3 whole entry, looked up): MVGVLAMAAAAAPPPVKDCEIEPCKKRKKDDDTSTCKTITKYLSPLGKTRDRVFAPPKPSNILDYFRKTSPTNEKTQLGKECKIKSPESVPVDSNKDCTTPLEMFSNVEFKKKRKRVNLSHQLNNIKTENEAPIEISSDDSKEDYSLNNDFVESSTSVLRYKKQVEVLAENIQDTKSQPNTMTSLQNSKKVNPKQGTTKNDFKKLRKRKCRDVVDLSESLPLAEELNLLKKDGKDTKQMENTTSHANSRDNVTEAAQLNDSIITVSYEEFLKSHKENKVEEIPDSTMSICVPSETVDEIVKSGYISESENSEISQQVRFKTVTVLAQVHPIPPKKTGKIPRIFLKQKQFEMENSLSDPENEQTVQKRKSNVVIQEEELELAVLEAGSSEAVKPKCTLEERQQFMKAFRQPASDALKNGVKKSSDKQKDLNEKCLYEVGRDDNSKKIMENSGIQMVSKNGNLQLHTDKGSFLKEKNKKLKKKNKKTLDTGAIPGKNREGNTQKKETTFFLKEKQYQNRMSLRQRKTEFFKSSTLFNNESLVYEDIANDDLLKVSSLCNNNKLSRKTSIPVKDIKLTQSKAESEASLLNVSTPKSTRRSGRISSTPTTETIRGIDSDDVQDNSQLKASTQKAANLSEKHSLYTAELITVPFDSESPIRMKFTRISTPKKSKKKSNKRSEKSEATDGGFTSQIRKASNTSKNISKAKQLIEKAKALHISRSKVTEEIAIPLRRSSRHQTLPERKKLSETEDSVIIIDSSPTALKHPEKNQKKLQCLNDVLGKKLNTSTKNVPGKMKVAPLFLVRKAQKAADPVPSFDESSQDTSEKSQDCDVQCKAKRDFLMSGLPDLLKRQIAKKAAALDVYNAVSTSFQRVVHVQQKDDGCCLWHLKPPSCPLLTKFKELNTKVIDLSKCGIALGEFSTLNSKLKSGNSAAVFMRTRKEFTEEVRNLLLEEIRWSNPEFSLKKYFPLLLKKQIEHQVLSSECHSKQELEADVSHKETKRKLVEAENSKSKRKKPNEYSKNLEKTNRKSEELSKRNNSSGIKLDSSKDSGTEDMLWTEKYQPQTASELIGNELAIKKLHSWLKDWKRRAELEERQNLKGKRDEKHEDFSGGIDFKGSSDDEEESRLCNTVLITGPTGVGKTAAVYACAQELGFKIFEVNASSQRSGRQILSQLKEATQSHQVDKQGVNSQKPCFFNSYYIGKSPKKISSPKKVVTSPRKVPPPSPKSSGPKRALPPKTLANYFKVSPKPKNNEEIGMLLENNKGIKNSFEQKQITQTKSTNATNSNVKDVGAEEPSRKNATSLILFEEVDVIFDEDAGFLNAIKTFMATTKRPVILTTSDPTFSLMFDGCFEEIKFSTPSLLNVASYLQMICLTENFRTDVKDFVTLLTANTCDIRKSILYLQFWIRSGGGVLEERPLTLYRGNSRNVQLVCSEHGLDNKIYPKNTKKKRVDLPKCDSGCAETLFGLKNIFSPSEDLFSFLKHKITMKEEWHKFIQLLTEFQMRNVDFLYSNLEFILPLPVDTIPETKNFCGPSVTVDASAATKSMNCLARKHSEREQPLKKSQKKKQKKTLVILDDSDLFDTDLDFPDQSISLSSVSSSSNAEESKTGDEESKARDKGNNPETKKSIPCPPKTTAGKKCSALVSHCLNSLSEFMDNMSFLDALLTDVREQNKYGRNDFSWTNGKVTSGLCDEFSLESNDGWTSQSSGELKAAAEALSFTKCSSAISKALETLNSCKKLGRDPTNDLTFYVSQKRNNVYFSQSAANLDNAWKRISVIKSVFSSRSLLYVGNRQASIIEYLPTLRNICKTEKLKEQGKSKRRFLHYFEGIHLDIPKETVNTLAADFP
ELG1 MMS Luc: confirmation of human ELG1 repair inhibitors, MMS stimulated; shares compounds with ELG1 repair inh; Potency, µM (titrated, usually from 46.1 µM), hits mostly inhibitors; actives 53% (n = 670); HEK293T luciferase-tagged ELG1 level, MMS stimulated; AID 624249; note: nearly all actives have a fitted effect of over 60% in size
ELG1 5-FU: confirmation of ELG1 repair inhibitors: viability with 5FU | Potency, µM (top dose mostly 46.1 µM), usual class: cytotoxic | cell viability with 5-FU, ELG1-dependent repair | shares compounds with ELG1 repair inh | 670 tested, under 10 active;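 note: ELG1-luc HEK293T cells cotreated with 5-fluorouridine at 10 µM final; viability measured 16 h after compound addition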
ELG1 MMS cell: confirmation of ELG1 repair inhibitors: viability with MMS. shares compounds with ELG1 repair inh. Cell viability with MMS, ELG1-dependent DNA repair. Potency, µM (series often up to 46.1 µM), most hits filed as cytotoxic. actives 33% (n = 670). AID 624251;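 note: ELG1-luc HEK293T cells co-treated with 10 µM MMS; viability read 16 h after compound addition; nearly all actives have a fitted effect of over 60% in size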
Cell viab unstim: affects unstimulated cell viability, ELG1 hit counter-screen. Potency, µM (top dose mostly 45.9 µM), most hits filed as cytotoxic. cell viability counter-screen, unstimulated, luminescence. actives 8% (n = 900). AID 624252. shares compounds with ELG1 repair inh;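 note: compound exposure lasted 16 hours before reading; nearly all actives have a fitted effect of over 55% in size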
FLuc enzyme: inhibits purified firefly luciferase, counter-screen for ELG1 hits. shares compounds with ELG1 repair inh. Potency, µM (titrated, usually from 57.5 µM), actives largely listed as inhibitors. AID 624253. purified firefly luciferase, luminescence counter-screen. actives 10% (n = 350)
Hits are given with their value; i = inactive; ? = inconclusive; nt = not tested or not shown; [ ] = dose if it differs, or a comment. The list is not random: actives were taken first. Their share in the collection is about 8.1%. Calls come from the whole dose curve; as a rule, active = well fitted curve in the direction sought with a large enough effect; inconclusive = small, poorly fitted or top-dose-only effect, or another doubt; inactive = no such curve, though single readings can be large; an effect the other way counts as inactive or inconclusive.

SMILES | ELG1 repair inh | KB-3-1 tox | SW480 rereplic | MCF10A rerep | KB-V1 MDR tox | ELG1 Luc conf | ELG1 MMS Luc | ELG1 5-FU | ELG1 MMS cell | Cell viab unstim | others
O=S(=O)(c1cccc(C(F)(F)F)c1)N1CCN(c2nc(-c3ccccc3)nc3ccccc23)CC1 | nt | i | nt | nt | i | nt | nt | nt | nt | nt
Cc1ccc(NC(=S)N(Cc2cccs2)Cc2cc3cccc(C)c3[nH]c2=O)cc1 | ? | i | i | ? | ? | 4.45µM | ? | ? | i | i
Cc1ccc(C(=O)NCc2ccco2)cc1S(=O)(=O)N1CCCC1 | i | nt | i | i | nt | nt | nt | nt | nt | nt
CCOC(=O)CCSc1nc(-c2ccc3c(c2)OCO3)cc(C(F)(F)F)c1C#N | i | i | i | i | i | nt | nt | nt | nt | nt
O=C(COc1ccc(C(=O)NCC2CCCO2)cc1)Nc1cccc(C(F)(F)F)c1 (configuration not stated) | 3.26µM | i | i | i | i | ? | ? | i | ? | i
OCCCNc1ncnc2scc(-c3ccc(Cl)cc3)c12 | 4.61µM | i | i | i | ? | 5.6µM | 15.8µM | i | i | ?
CCOc1cccc(-c2cc(C(=O)N/N=C/c3ccc(OC)c(CN4CCOCC4)c3)c3ccccc3n2)c1 | 23µM | i | i | ? | i | nt | nt | nt | nt | nt
C=C1C(c2ccc(C)cc2)=CCc2cc(C)cc(C)c21 | nt | nt | nt | nt | nt | nt | nt | nt | nt | ? | ELG1 FLuc counter=i;FLuc enzyme=5.17µM
Cc1cc(C)cc(NC(=O)CSc2nnc(Cc3cccn3C)n2-c2ccc(F)cc2)c1 | i | i | i | i | i | nt | nt | nt | nt | nt
Fc1ccccc1-c1csc(=Nc2cccnc2)n1CCCn1ccnc1 | 10µM | ? | i | i | ? | 13µM | 20µM | i | 22µM | ? | ELG1 FLuc counter=i;FLuc enzyme=?
O=S(=O)(c1ccc2c(c1)OCCO2)N1CCN(c2ncnc3sccc23)CC1 | 4.6µM | ? | ? | i | i | 13µM | 2µM | ? | 1.8µM | ?
COCCNC(=O)C1Cc2c(-c3cccc(NC(C)=O)c3)ccnc2O1 (configuration not stated) | nt | i | nt | nt | i | nt | nt | nt | nt | nt
CC(=O)Nc1ccc(NC(=O)CSc2ccc3nnc(CCNS(=O)(=O)c4ccc(C)cc4)n3n2)cc1 | i | i | i | i | ? | nt | nt | nt | nt | nt
COc1ccccc1Nc1nc(N2CCOCC2)nc(N2CCOCC2)n1 | 1.6µM | ? | ? | i | i | 7.9µM | i | ? | i | i | ELG1 FLuc counter=i;FLuc enzyme=i
CC(=O)NC(CC(=O)N1CCCC1)c1ccccc1 (configuration not stated) | nt | i | i | i | i | nt | nt | nt | nt | nt
O=C(Nc1ccccc1)c1cccc(-c2nnc(-c3ccccc3)o2)c1 | i | i | i | i | i | nt | nt | nt | nt | nt
O=C(O)[C@@H]1CCCN(S(=O)(=O)c2cccc3cccnc23)C1 | i | i | i[9.22 µM] | i | i | nt | nt | nt | nt | nt
O=C(NC1CCN(Cc2ccccc2)CC1)c1ccccc1Cl | i | i | i | i | i | nt | nt | nt | nt | nt
COc1ccc(-c2nc(-c3cccnc3)no2)cc1 | ? | i | ? | i | i | nt | nt | nt | nt | i
CCOC(=O)Cc1ccc(NC(=O)NCc2ccc3c(c2)CCN3C(=O)CC)cc1 | nt | i | nt | nt | i | nt | nt | nt | nt | nt
CC(=O)Nc1ccc(NC(=O)c2ccc(CN3CCc4ccccc4C3)cc2)cc1 | i | i | i | i | i | nt | nt | nt | nt | nt
C=CCn1c(C)cc(C(=O)COC(=O)c2n[nH]c(=O)c3ccccc23)c1C | ? | i | i | i | i | nt | nt | nt | nt | i
COC(=O)c1ccc2c(c1)C(=O)/C(=C/c1ccc(O)cc1)O2 | ? | i | ? | ? | i | nt | nt | nt | nt | nt
O=C(Nc1cccc(/C=C/c2ccccn2)c1)c1ccc(-n2cncn2)cc1 | 3.3µM | i | i | ? | ? | 13µM | ? | i | ? | ?
Clc1ccc(-c2nc3c4ccccc4ccn3c2CC2CCCCC2)cc1 | nt | i | nt | nt | i | nt | nt | nt | nt | nt
SMILES | ELG1 repair inh | KB-3-1 tox | SW480 rereplic | MCF10A rerep | KB-V1 MDR tox | ELG1 Luc conf | ELG1 MMS Luc | ELG1 5-FU | ELG1 MMS cell | Cell viab unstim | others
O=C1c2cccc3cccc(c23)C(=O)N1c1ccccc1Cl | i | i | i | i | i | nt | nt | nt | nt | nt
CC(=O)Nc1c(S(=O)(=O)c2ccccc2)c2nc3ccccc3nc2n1Cc1ccccc1 | i | i | i | i | i | nt | nt | nt | nt | nt
O=C(Nc1nonc1NC(=O)c1cccs1)c1cccs1 | 4.1µM | ? | i | i[9.22 µM] | 10µM | ? | 4.4µM | i | 5µM | ?
COc1cc(/C=C/C(=O)Nc2ccc3nc4n(c(=O)c3c2)CCCC4)cc(OC)c1OC | 4.61µM | i | i | i | i | 2.81µM | 9.96µM | ? | i | i
COc1ccc(NC2=CC(=O)CC(C)(C)C2)cc1OC | i | i | i | i | i | nt | nt | nt | nt | nt
CCOC(=O)N1CCN(C(=O)CSCC(=O)Nc2nc(-c3ccc(-c4ccccc4)cc3)cs2)CC1 | 10µM | ? | i | i | i | nt | nt | nt | nt | 16µM | ELG1 FLuc counter=i;FLuc enzyme=?
CS[C@@H]1SC[C@H]2C(=O)N(C)C(C(C)C)C(=O)OC[C@@H](NC(=O)c3cnc4ccccc4n3)C(=O)N[C@@H](C)C(=O)N(C)[C@H]1C(=O)N(C)C(C(C)C)C(=O)OC[C@@H](NC(=O)c1cnc3ccccc3n1)C(=O)N[C@@H](C)C(=O)N2C (some centres not stated) | nt | nt | nt | nt | nt | 0.14µM | 0.056µM | i | 0.2µM | i | ELG1 FLuc counter=?;FLuc enzyme=i
COc1ccc(NC(=O)c2cc(-c3cc(OC)c(OC)c(OC)c3)nc3ccccc23)cc1OC | 1.83µM | ? | i | i | 20.6µM | 1.12µM | 19.9µM | ? | ? | i
COc1ccc(C2=Nn3c(nnc3-c3ccccn3)SC2)cc1OC | i | i | i | i | i | nt | nt | nt | nt | nt

Bioassay records from PubChem BioAssay.
